Bioassay records (PubChem BioAssay)
Cycloheximide cs = counter-screen for Shiga toxin inhibitors: cycloheximide protein synthesis inhibition. cell reporter, cycloheximide protein synthesis inhibition counterscreen. max response, %. 12% of 300,000 active. AID 2314; in the data active = max response mostly above about 13%, no sharp cut-off; inactive = mostly below about 14%; note: read at 38.3 µM for the half of the compounds with a filed dose
Pf growth 48h = inhibits P. falciparum growth in the first generation, 48 h; 5.9% of 310,000 active; Potency, µM (titrated, usually from 28.7 µM), hits mostly inhibitors; P. falciparum luciferase growth in erythrocytes, 48 h
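Luminescence readout; reporter = integrated firefly luciferase in P. falciparum. RBC culture at 2% hematocrit, 0.1% parasitemia final, 37 C/5% CO2; decreased signal taken as growth inhibition.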
Pf growth 96h = P. falciparum growth inhibition at 96 hours; Potency, µM (highest dose often 28.7 µM), usual class: inhibitors; 6.9% of 320,000 active; AID 504834; P. falciparum luciferase reporter growth, 96 h
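Erythrocytes infected with luciferase-expressing P. falciparum were dispensed at 2% hematocrit and 0.05% parasitemia (final), then incubated with compounds 96 hours at 37 C in 5% CO2. Luminescence after detection reagent addition reported growth.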
NS1 inh = influenza NS1 inhibition; Potency, µM (titrated, usually from 46.1 µM); 0.4% of 270,000 active; calls by dose curve; note: actives are rising curves; nearly all actives have a fitted effect of over 50% in size
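Recovery from NS1-induced slow growth read by OD600 in budding yeast switched to galactose assay medium (pH 6.0, -URA) at 1:100 dilution. Compound 23 nl per well; the matching strain lacking NS1 serves as control.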
SARS PLpro yeast = blocks SARS-CoV papain-like protease in a yeast assay | S. cerevisiae expressing SARS-CoV PLpro, growth rescue | Potency, µM (titrated, usually from 32.9 µM), usual class: activators | 0.19% of 330,000 active | AID 485353; calls by dose curve; note: nearly all actives have a fitted effect of over 55% in size
Shiga inhibitor = blocks Shiga toxin action in Vero cells | 9.2% of 290,000 active | inhibition, % at 38.7 µM | Vero cells, Shiga toxin protein synthesis inhibition reporter | AID 2315; in the data active = inhibition mostly above about 28%, no sharp cut-off; inactive = mostly below about 43%
Numbers stand for hits; – = inactive; ? = inconclusive; · = no result shown; [ ] = dose if it differs, or a comment. Shown are actives, neighbours in structure and some others; about 21% of the full set was active somewhere. Unless noted, calls come from the whole dose curve; as a rule, active = well fitted inhibition curve with a large enough effect; inconclusive = small, poorly fitted or top-dose-only effect, or another doubt; inactive = no such curve, though single readings can be large or run the other way.

SMILES | Cycloheximide cs | Pf growth 48h | Pf growth 96h | NS1 inh | SARS PLpro yeast | Shiga inhibitor
CCSc1cc(N2CCCC2)nc(-c2ccc(C)cc2)n1 | – | ? | ? | – | – | –
COc1cccc(-c2ncc3ccccc3c2COC(=O)CCCC(=O)O)c1 | · | – | ? | · | – | ·
O=C(NCCCCc1ccccc1)c1ccc(Br)cc1 | 38.1 | – | ? | – | – | 55.7
CCC(=O)N1CCN(c2ccccc2NC(=S)NC(=O)c2cccc([N+](=O)[O-])c2)CC1 | – | – | – | · | – | –
CC1CCN(c2nc(/C=C/c3ccccc3)nc3ccccc23)CC1 | – | ? | – | – | – | –
COc1ccc(N2CCN(C(=O)Cc3csc(NC(=O)Nc4ccccc4OC)n3)CC2)cc1 | · | 7.38µM | ? | · | – | ·
CC(=O)Nc1ccc(C(=O)NCC2CCCCC2)cc1 | 19.8 | – | – | – | – | –
Oc1ccccc1-n1c(-c2ccccc2)ccc1-c1ccccc1 | – | 9.3µM | 5.9µM | – | – | –
Cc1cccc(Nc2sc(C(=O)c3cc4cc(Cl)ccc4o3)c(N)c2C#N)c1 | – | – | – | ? | – | –
CN=C(C)c1c(O)c2ccccc2oc1=O | 18 | · | – | – | – | –
O=C1c2ccccc2NC(c2ccco2)N1O (stereo not drawn) | – | – | – | – | – | –
Cc1oc(-c2ccccc2F)nc1CSCC(=O)NC1CCC(C)CC1 (stereo not drawn) | – | – | – | – | – | –
Cc1ccoc1C(=O)N1CCN(C(=O)c2occc2C)CC1 | – | – | – | – | – | –
S=C(Nc1ccc2nccnc2c1)N1CCCC1 | 28 | – | – | – | – | –
CCOc1ccccc1N(C(C)=O)S(=O)(=O)c1ccc(Cl)cc1 | – | – | – | – | – | –
Cc1ccc(C(C(=O)NC(C)(C)C)N(Cc2ccco2)C(=O)Cn2nnc(-c3cccs3)n2)cc1 (stereo not drawn) | – | 9.28µM | – | – | – | –
O=C(Cn1nc(-c2ccccc2)c2ccccc2c1=O)NN1CCOCC1 | – | 15µM | – | – | – | –
CCN1CCN(c2cc(C)c3cc(NC(=S)N4CCCCC4)ccc3n2)CC1 | 21 | ? | ? | – | – | –
N=C1SCC(=O)N1c1nc(-c2ccccc2)cs1 | 21.0 | – | – | – | – | –
O=C1CN(C(=O)COC(=O)CCC(=O)c2ccc(Cl)cc2)c2ccccc2N1 | · | · | · | · | – | ·
COc1ccccc1NC(=O)c1ccc(NC(=O)CN2CCCC2)cc1 | – | – | – | – | – | –
CCOc1cc(CNCC(C)C)c(Cl)cc1OCC(=O)Nc1ccccc1 | – | ? | – | – | – | –
COc1ccc(/C=C(\NC(=O)c2ccc(C)cc2)C(=O)N2CCCCC2)cc1 | – | ? | ? | – | – | –
CCCOC(=O)c1c(NC(=O)C2C3C=CC(C3)C2C(=O)O)sc2c1CCC(C)C2 (stereo not drawn) | – | – | – | – | – | –
C=CC[C@@H](CC(=O)N(CCO)Cc1ccccc1)C(=O)NCCOC(=O)[C@H](CC=C)CC(=O)OC(C)(C)C | · | · | · | · | – | ·
SMILES | Cycloheximide cs | Pf growth 48h | Pf growth 96h | NS1 inh | SARS PLpro yeast | Shiga inhibitor
COC(=O)c1ccc(NC(=S)NCCc2ccc(OC)cc2)cc1 | – | ? | – | – | – | –
COc1ccc(C(=O)NC(C)CCc2ccccc2)c(O)c1 (stereo not drawn) | 30.3 | ? | ? | – | – | 67.9
O=C(Nc1ccccc1N1CCCC1)C1CCN(S(=O)(=O)c2cccc(C(F)(F)F)c2)CC1 | · | 12µM | 10µM | · | – | ·
CCCOc1ccc(C(=O)Nc2ccc3c(c2)OCO3)cc1 | 48.9 | – | – | – | – | 121.8
COc1ccc(-c2ccc(OC)c(C3C4C=CCCC4(C)C(=O)N3Cc3ccccc3)c2)cc1OC (stereo not drawn) | – | · | · | · | · | –
COC(=O)c1c(C(=O)OC)c(-c2ccc(C)cc2)n2c1CS(=O)(=O)C2 | – | · | 1.7µM | – | – | –
CCOC(=O)c1cnc2ccc(C(=O)OC)cc2c1NCCCN1CCOCC1 | – | – | ? | – | – | –
CN1c2ccc([N+](=O)[O-])cc2CC2(C(=O)NC(=O)N(c3ccccc3)C2=O)C1c1ccccc1 (stereo not drawn) | – | 3.29µM | 2.94µM | – | – | –
CCCN1CCN(CCCNC(=O)c2ccc3nc(N4CCC(C)CC4)sc3c2)CC1 | 33 | – | ? | – | – | 47
C=CCNC(=S)Nc1c(C(=O)OC)[nH]c2cc(OC)ccc12 | 19 | – | – | – | – | –
CCc1ccc(N2C(=O)Cc3c2nc(N)c(C#N)c3N)cc1 | 23 | – | · | – | – | 114
COc1ccccc1C(=O)CN1C(=O)NC2(CCCc3ccccc32)C1=O (stereo not drawn) | · | · | · | · | – | ·
COc1ccccc1C(CNC(=O)c1cccc(NS(=O)(=O)c2ccc(C)c(F)c2)c1)N1CCCC1 (stereo not drawn) | · | 13.1µM | 11.7µM | · | – | ·
Cc1ccc(C(=O)Nc2cccc(N(C)S(C)(=O)=O)c2)cc1S(=O)(=O)Nc1ccccc1 | – | – | ? | – | – | –
O=C1COC(c2ccccc2O)=NN1CCCN1CCCC1 | · | · | · | – | · | ·
O=C(CSc1ccc(Cl)cc1)Nc1ccccc1Oc1ccccc1 | – | ? | ? | – | – | –
Cc1ccccc1NC(=O)CN(C)S(=O)(=O)c1cccs1 | – | – | – | – | – | –
COc1ccc2c(c1)N(C(=O)CN1C(=O)C3CCCCC3C1=O)C(C)(C)C=C2C (stereo not drawn) | – | 11.7µM | – | – | – | –
COc1ccccc1Nc1nc(N)nc(CSC(=S)N2CCCCC2)n1 | 31.3 | – | – | – | – | 59.2
CC1SCC(NC(=O)c2ccccc2Cl)CS1 (stereo not drawn) | 52.8 | – | – | – | – | 73.8
COc1cc2c(cc1OC)[C@@H](NC(=O)C(C)C)[C@H](OCc1ccccc1)C2 | · | · | · | · | – | ·
O=C(N/N=C/c1c[nH]c2ccccc12)c1cccs1 | 45.4 | – | – | – | – | 93.8
COc1ccc(C(=O)NC(=S)NNC(=O)c2ccc(NC(C)=O)cc2)cc1Br | – | – | – | – | – | –
Cc1ccc(C)c(NC(=S)NC23CN4CN(CN(C4)C2)C3)c1 | – | – | – | · | – | –
COc1ccccc1N1CCN(/N=C/c2cc(OC)c(OC(C)=O)c(OC)c2)CC1 | – | – | ? | – | – | ·
SMILES | Cycloheximide cs | Pf growth 48h | Pf growth 96h | NS1 inh | SARS PLpro yeast | Shiga inhibitor
CC(C)CC(NS(=O)(=O)c1cc(C(=O)O)ccc1Cl)C(=O)O (stereo not drawn) | – | – | – | · | – | –
CC(NC(=O)c1cn(C(C)c2ccccc2F)nn1)c1ccncc1 (stereo not drawn) | – | – | – | – | – | –
N=C(c1ccc([N+](=O)[O-])cc1)N1CCCCC1 | – | – | – | – | – | –
CCN(c1ccccc1)S(=O)(=O)c1cnc[nH]1 | – | – | ? | – | – | –
Cc1c(C)c2ccc(OCC(=O)Nc3ccccn3)c(C)c2oc1=O | 22 | – | – | – | – | 35
CCOc1ccc2nc(NC(=O)/C=C/c3ccc4c(c3)OCO4)sc2c1 | – | – | – | – | – | –
